Laboratory results reported in PubChem BioAssay AID588591 (National Center for Advancing Translational Sciences (NCATS), 2011).
Hit rate of the full screen: of about 390,000 compounds, about 4,700 (1.2%) were called active. Entries that show only a call come without a potency. Not shown: some 4% with an inconclusive outcome. The call rests on the fitted dose curve; in most records, active means well fitted inhibition curve with a large enough effect; inconclusive means small, poorly fitted or top-dose-only effect, or another doubt; inactive means no such curve, though single readings can be large or run the other way. Many of the other results were omitted from the sample, so actives are more common in it than they were.

Each compound was assayed against DNA polymerase eta (Homo sapiens) (UniProt Q9Y253) (assay: qHTS for Inhibitors of Polymerase Eta). Details: recombinant Pol eta, fluorescent DNA replication assay; series mostly up to 114 µM.
Chain of DNA polymerase eta (Homo sapiens) (Q9Y253 whole entry, looked up): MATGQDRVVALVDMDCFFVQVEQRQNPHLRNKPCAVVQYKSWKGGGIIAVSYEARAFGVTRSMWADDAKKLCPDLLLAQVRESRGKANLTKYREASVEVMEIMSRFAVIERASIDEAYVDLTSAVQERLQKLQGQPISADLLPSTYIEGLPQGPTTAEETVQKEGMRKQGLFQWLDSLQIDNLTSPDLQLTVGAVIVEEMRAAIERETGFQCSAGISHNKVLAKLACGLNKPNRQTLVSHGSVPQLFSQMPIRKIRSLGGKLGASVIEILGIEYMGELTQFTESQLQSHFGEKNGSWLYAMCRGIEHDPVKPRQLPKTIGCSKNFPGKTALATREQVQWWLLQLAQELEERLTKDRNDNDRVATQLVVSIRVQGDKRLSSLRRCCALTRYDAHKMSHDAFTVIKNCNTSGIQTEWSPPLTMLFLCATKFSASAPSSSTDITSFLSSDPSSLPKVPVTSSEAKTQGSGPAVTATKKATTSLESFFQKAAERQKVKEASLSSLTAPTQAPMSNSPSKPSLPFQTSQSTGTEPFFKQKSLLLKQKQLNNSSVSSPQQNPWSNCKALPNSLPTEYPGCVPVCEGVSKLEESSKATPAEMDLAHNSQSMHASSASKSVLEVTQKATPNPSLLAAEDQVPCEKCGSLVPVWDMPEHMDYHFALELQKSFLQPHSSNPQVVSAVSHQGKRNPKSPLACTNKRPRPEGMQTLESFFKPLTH
How it was run: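 Pol eta at 10 nM preincubated with compounds 15 min at room temperature; reaction started with fluorescent substrate (50 nM final) and read kinetically at 0 and 10 min.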
Potency means the concentration at half of the fitted maximal effect.

Structure (SMILES) | Potency
CCOc1ccccc1NC(=O)CCn1cnnn1 | inactive
N#Cc1c(N2CCCCC2)nc(N)c2c(N)nc(SCC(=O)O)cc12 | 22.4 µM (active)
O=C(O)c1ccc(Nc2nc(-c3ccccc3)c3cc(Br)ccc3n2)cc1 | inactive
COc1ccc(OC)c(NC(=O)N[C@H](Cc2ccccc2)C(=O)NN)c1 | inactive
COc1cccc2c1cc1c(=O)n(CC(=O)N3CCN(c4ccccc4)CC3)nc(C)n12 | inactive
Cc1ccc2c(c1)-c1c(cnn1CC(=O)Nc1ccccc1C#N)CO2 | inactive
O=C(CS(=O)(=O)c1cccc2nsnc12)N1CCN(c2cccc(Cl)c2)CC1 | inactive
CCOC(=O)c1ccc(CSc2nnc3cc(C)c4ccccc4n23)cc1 | inactive
NC1=CC(=O)C(=O)c2cccnc21 | 8.91 µM (active)
CCOc1ccccc1NC(=O)CSc1ncc(S(=O)(=O)c2ccc(C(C)(C)C)cc2)c(=O)[nH]1 | 89.1 µM (active)
COc1ccc(S(=O)(=O)/N=C2\C=C(NS(=O)(=O)c3ccccc3)C(=O)c3ccccc32)cc1 | 22.4 µM (active)
Cc1ccc(CNC(=O)CCc2c(C)nc3c(c(C)nn3-c3ccccc3)c2C)cc1 | inactive
Cc1ccc(NC(=O)c2cc3cc(C)ccc3n2C)cc1 | inactive
COc1ccc(NC(=O)CSc2nc(NS(=O)(=O)c3ccc(C)cc3)cc(=O)[nH]2)cc1 | inactive
Cc1ccc(-c2cc(C(F)(F)F)n3ncc(C(=O)N4CCCCC4c4cccnc4)c3n2)cc1 (centres undefined) | inactive
Cc1ccc(Cc2cncc(O)c2)cc1S(=O)(=O)O | 25.1 µM (active)
COC(=O)c1ccc(C(NC(=O)OCc2ccccc2)/C(C)=C/[C@@H](C)C(=O)NCc2ccc(OC)c(OC)c2)cc1 (some centres undefined) | inactive
C=CCNC(=S)N1CCN(CCN=Cc2c(C)[nH]n(-c3ccc([N+](=O)[O-])cc3)c2=O)CC1 | inactive
Cc1ccc(N2CC(NC(=O)Cc3cccs3)CC2=O)cc1 (centres undefined) | inactive
CC(Oc1ccc(Br)cc1)C(=O)NCC(c1ccco1)N1CCCCC1 (centres undefined) | inactive

Structure (SMILES) | Potency
C=CC1=C(C(=O)O)N2C(=O)[C@@H](NC(=O)/C(=N\OCC(=O)O)c3csc(N)n3)[C@H]2SC1 | 7.08 µM (active)
CC(C)(C)C(=O)OCc1nc(-c2ccc(O)c(O)c2)cs1 | 14.1 µM (active)
C/C(=N\Nc1cccc(C(=O)O)c1)c1ccc2c(c1)Nc1ccccc1S2 | 20 µM (active)
COc1ccccc1OC(C)C(=O)Nc1ccc(S(=O)(=O)Nc2nccs2)cc1 (centres undefined) | inactive
Cc1noc(C)c1NC(=O)Nc1cccc2c1O[C@H](CN(C)C(=O)Nc1ccccc1)[C@@H](C)CN([C@H](C)CO)C2=O | inactive
Cc1cc(N2C(=O)c3ccc(C(=O)NCc4ccccc4)cc3C2=O)no1 | inactive
Cc1ccc(-n2ncc3c(=O)n(Cc4cccc(C(F)(F)F)c4)cnc32)cc1C | inactive
O=C(CSc1nc(=O)[nH]c2c1CCCC2)Nc1cc(C(F)(F)F)ccc1Cl | inactive
CCc1ccc(NC(=O)c2sc3nc4c(cc3c2N)CN(CC)CC4)cc1 | inactive
Cc1ccc(CN(C(=O)c2ccccc2[N+](=O)[O-])c2ccccn2)cc1 | inactive
COc1ccc(CCNc2ncnc3c2cnn3-c2ccc(C)cc2)cc1 | inactive
O=C(O)C1=C(C(=O)O)C2CCC1C2 | 17.8 µM (active)
CN1c2ccc(Cl)cc2-c2nc(SCC(=O)Nc3cc(F)ccc3F)ncc2S1(=O)=O | inactive
COc1ccc(CN2C(=O)C(NC(=O)c3cccc(C)c3)(C(F)(F)F)N=C2c2ccccc2)cc1 (centres undefined) | inactive
O=C(CSc1nc(O)c(Cc2ccccc2)c(=O)[nH]1)Nc1nc2c(s1)CCCC2 | inactive
NS(=O)(=O)c1ccc2nc(NC(=O)CS(=O)(=O)c3ccc(F)cc3)sc2c1 | 79.4 µM (active)
Cc1cccc(C(=O)NC(=S)N2CCN(c3ccc([N+](=O)[O-])cc3)CC2)c1 | inactive
O=C(CCc1nc(CN2CCN(S(=O)(=O)c3ccc(Cl)cc3)CC2)no1)N1CCCCC1 | inactive
COc1cc(C)ccc1OCCSc1nc2ccc(NC(=O)c3ccc(C)cc3)cc2s1 | inactive
COCCCNC(=O)c1c(NC(=O)c2cc(=O)c3cc(C)c(C)cc3o2)sc2c1CCCC2 | inactive

Structure (SMILES) | Potency
CCOc1ccc(N(CC)S(=O)(=O)N2CCCC(C(=O)Nc3ccc(C(C)=O)cc3)C2)cc1 (centres undefined) | inactive
CC1=C(c2ccc(C)cc2)S(=O)(=O)NC1=NCCCN1CCN(c2cc(C)ccc2C)CC1 | inactive
COc1cccc(NC(=O)CSc2cc(=O)n(C)c3ccc(Cl)cc23)c1 | inactive
O=C(CCCOc1ccccc1)Nc1cccc(C(=O)O)c1 | inactive
COc1ccc(-c2cn3c(C)c(C(=O)Nc4cc(C)cc(C)c4)sc3n2)cc1 | inactive
COc1ccc(NC(=O)CN2CCCN(Cc3ccccc3)S2(=O)=O)cc1 | inactive
COc1cc(NC(=O)c2cc(C3CC3)nc3c2c(C)nn3-c2ccccc2)cc(OC)c1 | inactive
Cc1ccccc1S(=O)(=O)N1[C@@H](c2cccc(Cl)c2)C(C(=O)O)=CC[C@H]1c1ccc(Cl)cc1 | 89.1 µM (active)
O=C(COc1ccc(/C=N/NC(=O)c2ccc(O)cc2)cc1)Nc1ccc([N+](=O)[O-])cc1 | 4.47 µM (active)
COc1ccc(NC(=O)CCCc2nnc3n(CCC(C)C)c(=O)c4sccc4n23)c(OC)c1 | inactive
NC1=NC(c2cc(F)cc(F)c2)n2c(nc3ccccc32)N1 (centres undefined) | inactive
CCOC(=O)c1c(NC(=O)/C(C#N)=C/c2ccccc2)sc2c1CCC2 | inactive
Cc1ccc(C(=O)N/N=C/c2sc(=O)n(Cc3cccc(C(=O)O)c3)c2Cl)cc1 | inactive
COc1ccc(-c2ccc(=O)n(CC(=O)Nc3ccc(Br)cc3F)n2)cc1 | inactive
Cc1cc(C)c2c(c1)c(C)cc1nnc(SCC(=O)NCc3ccco3)n12 | inactive
COCCSc1nnc(NC(=O)c2cc(OC)c(OC)cc2[N+](=O)[O-])s1 | inactive
CC(=O)c1sc2nc(SCC(=O)N3CCCCC3)[nH]c(=O)c2c1C | 10 µM (active)
Cc1cc(C)cc(NS(=O)(=O)c2ccc3[nH]cc(C(=O)N4CCCCC4)c(=O)c3c2)c1 | inactive
CCCn1c(=O)c2[nH]c(-c3ccc(OCC(=O)NCCN)cc3)nc2n(CCC)c1=O | inactive
